# Source: PubChem (Paczesny and Yang Labs, IUPUI and University of Michigan)
# ST2 IL33 inh = IL1RL1 inhibition | 2.3% of 78,000 active | AlphaLISA ST2-Fc/biotin-IL-33 interaction, 1 h | Q01638 | inhibition, % for hits at 17 µM; in the data active = inhibition above about 30%
# Target sequence (Q01638 whole entry, looked up): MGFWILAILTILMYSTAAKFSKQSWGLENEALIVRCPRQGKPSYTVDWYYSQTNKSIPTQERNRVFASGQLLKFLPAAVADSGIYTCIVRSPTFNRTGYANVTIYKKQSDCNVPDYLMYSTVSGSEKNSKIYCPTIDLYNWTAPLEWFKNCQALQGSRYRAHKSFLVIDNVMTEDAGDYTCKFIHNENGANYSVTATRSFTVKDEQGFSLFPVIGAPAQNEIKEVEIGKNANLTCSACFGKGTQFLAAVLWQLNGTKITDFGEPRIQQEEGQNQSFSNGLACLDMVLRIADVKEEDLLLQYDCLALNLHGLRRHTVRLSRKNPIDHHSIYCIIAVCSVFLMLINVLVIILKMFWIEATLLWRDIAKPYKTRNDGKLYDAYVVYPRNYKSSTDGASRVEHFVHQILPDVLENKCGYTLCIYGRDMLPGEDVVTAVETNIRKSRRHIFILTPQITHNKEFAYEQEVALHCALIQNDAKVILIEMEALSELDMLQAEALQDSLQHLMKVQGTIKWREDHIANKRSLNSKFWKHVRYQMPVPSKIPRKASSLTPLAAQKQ
# Numbers stand for hits; – = inactive; ! = not confirmed by another sample. Many of the other results were omitted from the sample, so hits are more common in it than they were.
SMILES,ST2 IL33 inh
Cc1ccc(N2C(=O)C(C)SC23C(=O)Nc2ccccc23)cc1 (configuration not stated),–
Cc1cc(NC(=O)c2cc(-c3ccc(F)cc3)on2)no1,–
COC(=O)c1ccc(Cl)cc1NC(=O)N1CCN(Cc2nc3cccnc3n2-c2cc(C)cc(C)c2)CC1,–
Clc1ccc(-c2cn3ccccc3n2)cc1,–
OC1(c2cccc(C(F)(F)F)c2)CCN(Cc2ccc3[nH]ccc3c2)CC1,–
Oc1oc(-c2ccc(Cl)cc2)nc1C=Nc1ccccc1Cl,–
COc1cc(OC)cc(C(=O)N=c2sc3cccc(OC)c3n2C)c1,–
COc1ccc(C(C)C)cc1CN1CC[C@H](CO)[C@H](O)C1,–
CCSc1nc2c(cc1C#N)CCCC2,–
c1ccc(COc2ccc(CN3CCN(c4ncccn4)CC3)cc2)cc1,–
CCOc1ccc(S(=O)(=O)N2CCSC2c2ccc(OC)c([N+](=O)[O-])c2)cc1 (configuration not stated),–
COc1ccc(C2=NN(CN3C(=O)C(=O)c4ccccc43)C(c3ccc(C)cc3)C2)cc1 (configuration not stated),43%
COc1ccc(Br)cc1C=Nc1c(-c2ccco2)nc2ccccn12,30%
COc1ccc2oc(=Nc3ccc(-c4ccccc4)cc3)c(C(N)=O)cc2c1,–
COc1cc(-c2ncnn2-c2cccc(Cl)c2C)cc(OC)c1OC,33.0%
Cc1ccc(C(=O)Nc2cccc([N+](=O)[O-])c2)cc1Cl,–
N#CCc1nc(-c2ccccc2)cs1,–
Cc1ccc(-c2nc3ccc(Br)cn3c2Nc2ccc3c(c2)OCO3)o1,–
CCCCN(C)CCNC(=O)CSc1cc(=O)n(C)c2ccccc12,–
COc1cc(C)ccc1OCCOc1ccccc1OC(C)C,–
COc1ccc(Nc2cc(C)nc(Nc3ccc(NC(=O)CCC4CCCC4)cc3)n2)cc1,30.0%
O=C(N=c1scc(-c2ccccc2)n1-c1ccccc1)c1ccco1,–
CN(C)CCNc1cc(-c2ccc(Cl)cc2F)c2cc[nH]c2n1,30.0%
CCCCOc1ccccc1C1C(C(=O)OC(C)C)=C(C)NC2=C1C(=O)C(C(=O)OC)C(C)C2 (configuration not stated),–
Cn1c(=O)c2c(nc(NCCCO)n2Cc2cccc3ccccc23)n(C)c1=O,–
SMILES,ST2 IL33 inh
CCOc1ccc(NC(=O)c2c(-c3ccccc3)noc2C)c([N+](=O)[O-])c1,38.0%
CN(C)Cc1nnc(C(=O)N2C[C@H](O)[C@@H](N3CCCCC3)C2)o1,–
COc1ccc(NS(=O)(=O)c2ccc(NC(=O)c3ccccc3[N+](=O)[O-])cc2)cc1,–
O=C1Nc2ccccc2/C1=C/C(=O)c1ccc(Cl)cc1,32%
CCCCC(=O)Nc1nnc(N=Cc2ccc([N+](=O)[O-])s2)s1,–
O=C1CSC(c2cccc(Cl)c2Cl)N1c1ccccn1 (configuration not stated),–
N#Cc1c(N)n(CCN2CCOCC2)c2nc3ccccc3nc12,36.0%
CN1C[C@@H](NC(=O)Nc2ccccc2)C[C@H]1c1nc(-c2ccc(F)cc2)no1,–
Cc1noc(C)c1CNC(C)CCc1c[nH]c2ccccc12 (configuration not stated),–
COc1ccc(C2CC(=O)N3CN(c4ccc(F)cc4)CSC3=C2C#N)cc1 (configuration not stated),–
CCc1nc(C)sc1CNC(=O)C1(COC)CCC1,–
CCOc1ccc(Cn2c(CNS(=O)(=O)c3ccc(Cl)cc3)nc3cccnc32)cc1,–
Cc1ccccc1CCC1CCCN(C(=O)c2nc3ncccn3n2)C1 (configuration not stated),–
CC1=NN(c2ccccc2)C(=O)/C1=C\c1ccc(N(C)C)c(Br)c1,39%
Oc1oc(-c2ccc(Cl)cc2)nc1C=Nc1cc(Cl)ccc1Cl,–
C=CCn1cc(C(=O)NC2CCCCCC2)c(=O)c2cc(S(=O)(=O)N(CC)CC)ccc21,–
CN(Cc1ccco1)C(=O)c1nn(C)c2c1CC(NCC1(c3ccccc3)CCOCC1)CC2 (configuration not stated),–
O=[N+]([O-])c1ccccc1OCCOc1cccc2cccnc12,–
CC(=O)NCCc1nc2ccccc2n1CC(C)C,–
COc1cc([N+](=O)[O-])cc(C=Nc2cccc(-c3nc4c(C)cccc4o3)c2)c1O,–
Cc1ccc2ncnc(Nc3ccccc3Cl)c2c1,–
Cc1ccccc1OCCCN1CCOCC1,–
Cc1ccc(NS(=O)(=O)c2c(C)n[nH]c2C)cc1C,–
CCNc1nc2ccccn2c(=O)c1/C=C1\SC(=O)N(CC)C1=O,30%
COc1cccc(/C=C2/SC(=Nc3ccccc3)NC2=O)c1,–
SMILES,ST2 IL33 inh
Cc1cc[n+](C2C(c3ccc([N+](=O)[O-])cc3)C(C#N)=C([S-])NC2(O)C2CC2)cc1 (configuration not stated),59%
CCCCOc1ccc(C2C(C(=O)OC)=C(C)N=C3SCCC(=O)N32)cc1OC (configuration not stated),–
COc1cc(OC)cc(N2C(=O)[C@@H]3C[C@@H](NC(=O)c4cccn4C)CCN3C2=O)c1,–
CCCc1nc2ccccc2n1CC(O)COc1ccc(C(C)=O)cc1 (configuration not stated),–
CCOc1ccc(/C=C2\N=C(c3cc([N+](=O)[O-])cc([N+](=O)[O-])c3)OC2=O)cc1,40%
O=[N+]([O-])c1cc(C=Nc2cccc(I)n2)ccc1Br,–
CSc1cccc(-n2cc(-c3ccccc3)[nH]c2=O)c1,–
COc1cccc(/C=C2/SC(=Nc3ccccc3Cl)NC2=O)c1OC,31%
CC(C)CC(C(=O)O)N1C(=O)c2cc(Cl)c(Cl)cc2C1=O (configuration not stated),–
CCCC(=O)Nc1ccc(NC(=O)C(C)(c2ccccc2)c2ccccc2)cc1,–
O=C1CCC(CCNCc2cccc(C(F)(F)F)c2)N1CC1C[C@@H]2C=C[C@H]1C21CC1 (some centres not stated),–
COc1ccc(OC)c(/C=C2/C=C(c3cc(OC)ccc3OC)OC2=O)c1,41%
Cc1cc(NC(=O)CNCCN2CCCOC2=O)ccc1Cl,–
COc1ccc(OC)c(/C=C2\N=C(c3ccc(OC)c([N+](=O)[O-])c3)OC2=O)c1,–
CCOc1ccc(C(=O)Nc2ccc(C)c(OCc3cc(=O)n4cccc(C)c4n3)c2)cc1,–
CCCc1cc(CN(C)C(=O)c2cc(NC(=O)c3ccccc3)cc3ncn(C4CCCC4)c23)[nH]n1,–
O=C1c2ccccc2C(Nc2ccccc2)N1Cc1ccccc1 (configuration not stated),–
CC(C)c1csc(C(=O)N2CCN3C(=O)CNC(=O)C3C2)n1 (configuration not stated),–
COc1ccc(/C=c2\sc3nc4ccccc4n3c2=O)cc1O,50%
